The whole screen tested about 310,000 compounds, of which about 14,000 (4.5%) showed an effect of 50% or more. Effects have a minus sign here. For the sample, strong results were picked, then their nearest neighbours and some compounds at random.
Molecular target: human ether-à-go-go-related gene (hERG) potassium channel (human, UniProt Q12809)
Experiment: primary screen, population patch clamp on CHO cells stably expressing hERG; higher = less effect of the substance
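Further: peak tail current of the secondary pulse compared with the same well before compound.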

Sequence of human ether-à-go-go-related gene (hERG) potassium channel (Q12809 whole entry, looked up): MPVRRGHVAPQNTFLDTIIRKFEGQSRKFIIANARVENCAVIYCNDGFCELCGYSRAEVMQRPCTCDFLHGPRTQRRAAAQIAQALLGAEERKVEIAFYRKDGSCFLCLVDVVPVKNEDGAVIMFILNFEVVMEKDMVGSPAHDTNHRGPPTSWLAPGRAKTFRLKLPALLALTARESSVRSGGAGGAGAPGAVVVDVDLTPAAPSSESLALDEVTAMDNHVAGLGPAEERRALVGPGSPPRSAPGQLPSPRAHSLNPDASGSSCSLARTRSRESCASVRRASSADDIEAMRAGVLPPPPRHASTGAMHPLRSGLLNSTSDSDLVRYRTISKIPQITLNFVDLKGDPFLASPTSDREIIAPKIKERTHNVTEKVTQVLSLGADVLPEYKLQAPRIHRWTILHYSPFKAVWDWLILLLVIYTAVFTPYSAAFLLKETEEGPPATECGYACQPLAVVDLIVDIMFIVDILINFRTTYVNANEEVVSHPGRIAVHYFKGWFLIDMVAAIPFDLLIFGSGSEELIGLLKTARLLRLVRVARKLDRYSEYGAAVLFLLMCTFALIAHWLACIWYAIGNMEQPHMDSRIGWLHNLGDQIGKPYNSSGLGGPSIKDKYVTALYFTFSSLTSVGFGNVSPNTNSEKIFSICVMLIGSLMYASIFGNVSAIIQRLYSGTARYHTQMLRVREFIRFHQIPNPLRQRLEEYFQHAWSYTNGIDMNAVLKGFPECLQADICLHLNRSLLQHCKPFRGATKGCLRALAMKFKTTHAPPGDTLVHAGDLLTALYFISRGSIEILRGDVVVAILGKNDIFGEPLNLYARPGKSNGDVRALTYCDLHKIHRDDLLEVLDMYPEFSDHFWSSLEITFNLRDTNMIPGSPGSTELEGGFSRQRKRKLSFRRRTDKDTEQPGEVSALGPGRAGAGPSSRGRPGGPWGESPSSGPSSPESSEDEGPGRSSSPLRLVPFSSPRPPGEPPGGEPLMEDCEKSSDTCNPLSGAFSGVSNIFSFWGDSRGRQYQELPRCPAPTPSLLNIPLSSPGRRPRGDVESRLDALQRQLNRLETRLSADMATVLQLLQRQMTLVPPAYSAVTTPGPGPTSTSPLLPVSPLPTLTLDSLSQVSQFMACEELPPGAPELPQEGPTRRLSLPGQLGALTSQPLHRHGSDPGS

Compound | hERG current change (%, negative = inhibition) at 10uM [%]
O=C(NCc1ccc(F)cc1)C1CCN(C(=O)Nc2ccc(F)cc2)CC1 | -49.2
Cc1cc(C)n(CCC(=O)Nc2cccc(F)c2)n1 | 5.83
Cc1ccc(-c2nc(CS(=O)CC(=O)N3CCN(c4ccc(F)cc4)CC3)c(C)o2)cc1 (stereo not drawn) | -42
CC(=O)c1ccc2c(c1)OCCOCCOCCO2 | 8.76
CCOc1ccc(Nc2ccc3nonc3c2[N+](=O)[O-])cc1 | 10.6
CCCN(CC1CC1)CC(O)c1ccccc1.O=C(O)C(=O)O (stereo not drawn) | 4.51
O=C(c1ccc(Cl)cc1)N1CCN(c2ccc(F)cc2)CC1 | -34
COC(=O)CSc1ncnc2c1sc1nc(-c3ccco3)c3c(c12)CC(C)(C)OC3 | 3.01
CCc1ccc(CN2CCSCC2)cc1 | 7.39
O=C(CN1CCN(c2cccc(Cl)n2)CC1)N1CC(O)CO1 (stereo not drawn) | 19.6
COc1ccc(N2C(=O)CC(N3CCN(c4ccccc4OC)CC3)C2=O)cc1 (stereo not drawn) | 6.7
CCOC(=O)C1CCN(C(=O)CNC(=O)c2nn(-c3ccc(OC)cc3)c(=O)c3ccccc23)CC1 | -9.73
CN1CCN(C(=O)/C(=C\c2ccccc2)c2ccccc2)CC1 | -59.9
CCOC(=O)C1CCCN(CC(O)COc2cccc(C)c2)C1.Cl (stereo not drawn) | -23.7
Cc1ccc(CNC(=O)c2ccc3c(=O)n(CC4CCCO4)c(=S)[nH]c3c2)cc1 (stereo not drawn) | -9.6
CCC(C)CCN1CCN=C1Nc1ccccc1 (stereo not drawn) | -1.89
Cc1ccc(C)c(NC(=O)C(NCC(C)(C)N2CCOCC2)c2ccccc2)c1 (stereo not drawn) | -62.6
COc1cccc2c(N/N=C/c3ccco3)cc(C)nc12 | -5.81
Cc1ccc(CN(C(=O)c2ccco2)C(C(=O)NC2CCCC2)c2cccnc2)cc1 (stereo not drawn) | -1.98
Brc1ccc(OCCOCCN2CCOCC2)cc1 | -9
Cc1cc(NC(=O)c2ccc(Br)o2)ccc1NC(=O)c1ccco1 | -58.2

Compound | hERG current change (%, negative = inhibition) at 10uM [%]
CCN(CC)CCN(Cc1cc2cc(C)cc(C)c2[nH]c1=O)C(=S)NCc1ccco1 | -52.5
CC(C)N1CCC(N2CCN(C/C=C/c3ccc(F)cc3)CC2CCO)CC1 (stereo not drawn) | -6.87
CCOC(=O)C1(Cc2cccc(OC)c2)CCN(CC=C(C)C)CC1 | -22
O=C(NCCCNC(=O)c1cnccn1)c1cccc(Cl)c1 | -5.72
CCN1CCN(c2ccc(NC(=O)c3cccnc3)cc2Cl)CC1 | -16.8
CCCc1nc2ccccc2c(C(=O)O)c1CC | 1.82
CCN1/C(=C/c2cccc[n+]2C)Sc2ccc(OC)cc21.[I-] | -67.3
Cc1cc(C)c2cc(CN(CCO)C(=O)NC3CCCCC3)c(=O)[nH]c2c1 | -3.62
CC(=O)Nc1ccc(Sc2ccccc2C(=O)O)c(C(=O)O)c1 | 19.4
COc1ccccc1-n1cc2ccc([N+](=O)[O-])cc2n1 | 8.8
O=C(Nc1ccc2c(c1)OCO2)Nc1ccc(Cl)cc1Cl | 9.53
Cc1ccc(NC(=O)COC(=O)c2ccc(F)cc2Cl)c(Br)c1 | 14.1
Cc1ccc(-c2nnc(N3CCN(C(=O)CN4C(=O)c5ccccc5C4=O)CC3)c3ccccc23)cc1 | 6.37
Cl.Nc1nonc1C(=O)NCCNCc1ccccc1OCc1ccccc1F | -60.5
CC(=O)c1cc(CN2CCC(n3nccc3NC(=O)c3ccccc3)CC2)cs1 | -10.9
CCOC(=O)c1[nH]c2ccccc2c1N=CN(C)C | -28.9
CCOC(=O)C1C(=O)Nc2nc(C)nn2C1c1ccccc1 (stereo not drawn) | 14.4
CN(C)CCCNC(=O)/C(=C/c1ccc(-c2ccc([N+](=O)[O-])cc2)o1)NC(=O)c1ccccc1 | -73.6
CCOC(=O)c1c(NC(=O)Cc2ccccc2)sc2c1CC(C)(C)NC2(C)C | -52
O=C(NC1CCCC1)C(c1cccnc1)N(CCc1ccccc1)C(=O)c1ccco1 (stereo not drawn) | -69
Cc1ccc(N2CC(NC(=O)C(=O)c3c(C)[nH]c4ccccc34)CC2=O)cc1 (stereo not drawn) | -47.8
